Source: PubChem (National Center for Advancing Translational Sciences (NCATS))
ELG1 DNA repair = inhibitors of ELG1-dependent DNA repair in HEK293T cells. HEK293T ELG1-luciferase reporter, luminescence, 16 h; DNA damage induced by 5-fluorouridine. Potency, µM (top dose mostly 46.1 µM), most hits filed as inhibitors. 330,000 compounds, 2.3% hits; note: nearly all actives have a fitted effect of over 55% in size
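Step one: seed 2,000 cells per well. Step two: pin-transfer compound or DMSO alongside 5-fluorouridine. Step three: incubate 16 hr, 37 °C, 5% CO2. Step four: add ONE-Glo, wait 30 min, read luminescence.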
DT40 TDP1 CPT = growth inhibition of DT40 Tdp1-/-;hTDP1 cells with camptothecin (screen for TDP1 inhibitors). 420,000 compounds, 12% hits. chicken DT40 Tdp1-/-;hTDP1 cells + 20 nM CPT, ATP luminescence, 48 h. Potency, µM (series often up to 46.2 µM), actives largely listed as inhibitors; note: nearly all actives have a fitted effect of over 55% in size
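Chicken DT40 Tdp1-/- cells stably complemented with human TDP1 were seeded at 400 cells/well in medium containing 20 nM camptothecin, exposed to pin-transferred compounds, and grown at 37 °C for at least 48 hr. Viability was read as ATP luminescence.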
HT1080-NT tox = kills 2HG-producing HT-1080-NT fibrosarcoma cells; HT-1080-NT fibrosarcoma viability, CellTiter-Glo ATP luminescence, 48 h; Potency, µM (highest dose often 46.1 µM), usual class: cytotoxic; 360,000 compounds, 1.6% hits;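 note: NT is the 2HG producing partner of a matched IDH1 knockdown line; nearly all actives have a fitted effect of over 55% in size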
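Luminescent CellTiter-Glo readout after 48 hours of compound exposure at 37 degrees C defined viability of HT-1080-NT cells. Activity was normalized to DMSO wells and cell-free media wells; concentration-response curves were fitted and assigned curve classes.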
TDP1 cell noCPT = qHTS for Inhibitors of human tyrosyl-DNA phosphodiesterase 1 (TDP1): qHTS in cells in absence of CPT; DT40 Tdp1-/- hTDP1 cells, no CPT, ATP luminescence, 48 h; Potency, µM (series often up to 46.2 µM), most hits filed as inhibitors; 420,000 compounds, 15% hits; AID 686978, 2013; note: nearly all actives have a fitted effect of over 55% in size
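Compound effects on proliferation are scored in DT40 Tdp1-/-;hTDP1 cells in the absence of CPT. ATP levels (CellTiter-Glo luminescence) are recorded after a ≥48 hr, 37 °C incubation.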
HT1080 IDH1KD tx = HT-1080 IDH1 knockdown cell toxicity (counter line); 360,000 compounds, 2% hits; AID 686971; Potency, µM (titrated, usually from 46.1 µM), hits mostly cytotoxic; HT-1080 IDH1 knockdown viability, ATP luminescence, 48 h
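In this qHTS, HT-1080 cells depleted of IDH1 are exposed for 48 h at 37 °C to compound titrations. Toxicity is scored from CellTiter-Glo luminescence, with DMSO as full viability and medium alone as none.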
IL-1B inflam inh = inhibitors of inflammasome signaling (IL-1 beta secretion). THP-1 LPS/ATP IL-1B secretion, AlphaLISA, 16 h; stronger effect = lower value. activity change, % at 57.5 µM. 360,000 compounds, 4.7% hits; in the data active = activity change below about -50%; inconclusive = mostly about -30% to -49%
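Secreted IL-1B measured by AlphaLISA bead assay after 16 h compound exposure of THP-1 cells; compounds (final up to 57.5 uM) added 1 h before LPS (250 ng/mL) and ATP (1.25 mM) stimulation; lower signal means less secretion.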
Each line names hits and unclear results; the compound was inactive in the other large screens. The list is not random: actives were taken first. Their share in the collection is about 19%. Unless noted, calls come from the whole dose curve; as a rule, active = well fitted curve in the direction sought with a large enough effect; inconclusive = small, poorly fitted or top-dose-only effect, or another doubt; inactive = no such curve, though single readings can be large; an effect the other way counts as inactive or inconclusive.

O=C(CNC(=O)c1nn(Cc2ccccc2)c(=O)c2ccccc12)Nc1ccc(F)c(F)c1F	ELG1 DNA repair inconclusive
CC(NC(=O)c1cc(F)ccc1F)c1nnc2n1CCN(Cc1cccs1)CC2 (stereo not drawn)	none (no result: ELG1 DNA repair, HT1080-NT tox, HT1080 IDH1KD tx, IL-1B inflam inh)
Cc1c(NC(=O)COC(=O)CCc2c[nH]c3ccccc23)c(=O)n(-c2ccccc2)n1C	none
CS(=O)(=O)C1=C(O)C(=O)N(c2ccccc2)C1c1ccccc1 (stereo not drawn)	none
CN(C)c1cccc(C(=O)OCC(=O)NC(=O)NCc2ccccc2)c1	TDP1 cell noCPT inconclusive
COc1ccccc1C(=O)NCCn1cc(SCc2ccc(C)cc2)c2ccccc21	DT40 TDP1 CPT 23µM, TDP1 cell noCPT inconclusive (no result: ELG1 DNA repair, HT1080-NT tox, HT1080 IDH1KD tx, IL-1B inflam inh)
CC(=O)N1c2ccccc2Oc2cc3ccccc3cc21	ELG1 DNA repair inconclusive
CCN1CCN(c2nc(N)c([N+](=O)[O-])c(Nc3ccc(C)cc3)n2)CC1	ELG1 DNA repair inconclusive, DT40 TDP1 CPT inconclusive, TDP1 cell noCPT inconclusive, IL-1B inflam inh -61.5
COc1ccc(C(=O)N2CCN(C3CCC(c4ccccc4)CC3)CC2)cc1OC (stereo not drawn)	ELG1 DNA repair inconclusive, DT40 TDP1 CPT 20.6µM, TDP1 cell noCPT 14.6µM
COc1ccc(NC(=O)CN2CCN(C3c4ccccc4-c4ccccc43)CC2)cc1	ELG1 DNA repair 6.51µM, DT40 TDP1 CPT inconclusive, TDP1 cell noCPT inconclusive, HT1080 IDH1KD tx inconclusive
Cc1ccc(Nc2nc(N3CCN(C)CC3)nc(N)c2[N+](=O)[O-])cc1C	ELG1 DNA repair 8.2µM (no result: DT40 TDP1 CPT, HT1080-NT tox, TDP1 cell noCPT, HT1080 IDH1KD tx, IL-1B inflam inh)
Cc1cc(NC(=O)CSc2nc(C)c(C)c(=O)[nH]2)no1	none
CCNc1sc(C(=O)OCC)c(N)c1C#N	none
Oc1ccc(N=Nc2ccc3c(c2)OCCO3)c2ncccc12	DT40 TDP1 CPT 2.9µM, HT1080-NT tox inconclusive, TDP1 cell noCPT 2.1µM, HT1080 IDH1KD tx 3.7µM
CN(C)S(=O)(=O)c1ccc(C(=O)/C=C/c2cccnc2)cc1	ELG1 DNA repair inconclusive, DT40 TDP1 CPT 8.2µM, TDP1 cell noCPT 20.6µM
COCCCNC(=O)c1c(-c2ccccc2)c(-c2ccccc2)nn(C)c1=O	none (no result: ELG1 DNA repair, HT1080-NT tox, HT1080 IDH1KD tx, IL-1B inflam inh)
NNC(=O)CCCCCCCCCCOCCCCO	ELG1 DNA repair inconclusive, TDP1 cell noCPT 13µM
O=C(NC1CC(=O)N(c2ccccc2)C1)c1cc2ccccc2o1 (stereo not drawn)	TDP1 cell noCPT inconclusive (no result: ELG1 DNA repair, HT1080-NT tox, HT1080 IDH1KD tx, IL-1B inflam inh)
Cc1ccc(NC(=O)c2ccc3c(c2)NC(=O)c2ccccc2S3)c(Cl)c1	DT40 TDP1 CPT 3.66µM, TDP1 cell noCPT 3.26µM (no result: ELG1 DNA repair, HT1080-NT tox, HT1080 IDH1KD tx, IL-1B inflam inh)
O=C(COC(=O)c1cc(S(=O)(=O)N2CCCCC2)ccc1N1CCOCC1)NCCc1ccc(F)cc1	ELG1 DNA repair inconclusive, TDP1 cell noCPT 10.3µM
O=C(OCc1ccccc1)c1cc(S(=O)(=O)N2CCCCC2)ccc1N1CCOCC1	ELG1 DNA repair inconclusive, DT40 TDP1 CPT inconclusive, TDP1 cell noCPT inconclusive
Cc1ccc(C)c(N2CCN(c3nc4ccccc4c(=O)n3Cc3ccccc3)CC2)c1	none
C=CCC[C@@H](CCCCC)OC(=O)/C=C/[C@H](O)[C@@H](O)C[C@H](O)CC=C	DT40 TDP1 CPT inconclusive, HT1080-NT tox inconclusive, TDP1 cell noCPT inconclusive, IL-1B inflam inh -54.8 (no result: ELG1 DNA repair)
Cc1ccc(-n2c(SCC(=O)NC3CCS(=O)(=O)C3)nc3ccccc3c2=O)c(C)c1 (stereo not drawn)	DT40 TDP1 CPT inconclusive, TDP1 cell noCPT 16µM (no result: ELG1 DNA repair)
CCN(CC)c1ccc(NC(=O)c2cc(OC)cc(OC)c2)c(C)c1	DT40 TDP1 CPT 1.3µM, HT1080-NT tox 3.66µM, TDP1 cell noCPT 1.3µM, HT1080 IDH1KD tx 4.61µM
CCCNC(=O)C(C)n1nc(C)c2c(C)n(-c3ccccc3)nc2c1=O (stereo not drawn)	none (no result: ELG1 DNA repair, HT1080-NT tox, HT1080 IDH1KD tx, IL-1B inflam inh)
